PubChem BioAssay AID1159580 (chemical genetic matrix, 2015)
About 2,000 (36%) of roughly 5,500 compounds were called active. About 18% were inconclusive and are not listed. Rule as the data show it: active = normalized growth mostly below about 0.91 (no sharp cut-off); inconclusive = no clear call, values can overlap the other calls; inactive = mostly above about 0.92. This is one part of the list.

Experiment: chemical genetic growth profiling, strain panel (AID 1159580);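 also: tested at 20 µM; growth read once vehicle control cultures reached saturation at 30 °C; 1 = growth at the plate median or of vehicle wells; lower values mean less growth of the strain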
Conditions: growth OD

Measured: normalized growth

CCc1cc(C(N)=S)ccn1
inactive: S. cerevisiae deletion strains, locus YJR066W, strain TOR1, hits give low values 1 | S. cerevisiae deletion strains, locus YKL009W, strain mrt4, hits give low values 0.966 | S. cerevisiae deletion strains, locus YKL068W, hits give low values 0.975 | S. cerevisiae deletion strains, locus YKL085W, strain MDH1 (second series), hits give low values 0.964 | S. cerevisiae deletion strains, locus YKL085W, strain MDH1, hits give low values 0.964 | S. cerevisiae deletion strains, locus YKL160W, strain elf1, hits give low values 1.05 | S. cerevisiae deletion strains, locus YKL190W, strain CNB1, hits give low values 0.991 | S. cerevisiae deletion strains, locus YKR001C, strain vps1, hits give low values 0.955 | S. cerevisiae deletion strains, locus YKR026C, strain gcn3, hits give low values 1 | S. cerevisiae deletion strains, locus YKR091W, strain srl3, hits give low values 1.01 | S. cerevisiae deletion strains, locus YLL001W, strain dnm1, hits give low values 1.04 | S. cerevisiae deletion strains, locus YLL026W, hits give low values 1 | S. cerevisiae deletion strains, locus YLL041C, strain sdh2, hits give low values 1 | S. cerevisiae deletion strains, locus YLR027C, strain aat2, hits give low values 0.987 | S. cerevisiae deletion strains, locus YLR039C, strain RIC1, hits give low values 0.939 | S. cerevisiae deletion strains, locus YLR058C, strain SHM2, hits give low values 0.978 | S. cerevisiae deletion strains, locus YLR102C, strain apc9, hits give low values 0.994 | S. cerevisiae deletion strains, locus YLR113W, strain HOG1, hits give low values 1.04 | S. cerevisiae deletion strains, locus YLR221C, strain rsa3, hits give low values 1.02 | S. cerevisiae deletion strains, locus YLR258W, strain gsy2, hits give low values 1 | S. cerevisiae deletion strains, locus YLR262C, strain YPT6 (second series), hits give low values 1.04 | S. cerevisiae deletion strains, locus YLR262C, strain YPT6, hits give low values 0.937 | S. cerevisiae deletion strains, locus YLR268W, strain sec22, hits give low values 0.977 | S. cerevisiae deletion strains, locus YLR320W, strain mms22, hits give low values 1.04 | S. cerevisiae deletion strains, locus YLR330W, strain CHS5, hits give low values 0.984 | S. cerevisiae deletion strains, locus YLR342W, strain FKS1 (second series), hits give low values 1.03 | S. cerevisiae deletion strains, locus YLR342W, strain FKS1, hits give low values 1.01 | S. cerevisiae deletion strains, locus YLR357W, strain rsc2, hits give low values 0.99 | S. cerevisiae deletion strains, locus YLR370C, strain arc18, hits give low values 1 | S. cerevisiae deletion strains, locus YLR371W, strain rom2, hits give low values 0.991 | S. cerevisiae deletion strains, locus YLR384C, strain iki3, hits give low values 1 | S. cerevisiae deletion strains, locus YLR418C, strain cdc73, hits give low values 0.999 | S. cerevisiae deletion strains, locus YML016C, strain PPZ1, hits give low values 0.99 | S. cerevisiae deletion strains, locus YML032C, strain rad52, hits give low values 0.973 | S. cerevisiae deletion strains, locus YML120C, strain ndi1, hits give low values 1.02 | S. cerevisiae deletion strains, locus YML124C, strain tub3, hits give low values 0.987 | S. cerevisiae deletion strains, locus YMR058W, strain fet3, hits give low values 1.01 | S. cerevisiae deletion strains, locus YMR078C, strain ctf18, hits give low values 0.978 | S. cerevisiae deletion strains, locus YMR125W, strain sto1, hits give low values 1 | S. cerevisiae deletion strains, locus YMR129W, hits give low values 0.996 | S. cerevisiae deletion strains, locus YMR205C, strain PFK2, hits give low values 1.07 | S. cerevisiae deletion strains, locus YMR223W, strain ubp8, hits give low values 1.03 | S. cerevisiae deletion strains, locus YMR231W, strain pep5, hits give low values 1 | S. cerevisiae deletion strains, locus YMR263W, strain SAP30, hits give low values 0.982 | S. cerevisiae deletion strains, locus YMR307W, strain GAS1, hits give low values 1.06 | S. cerevisiae deletion strains, locus YNL067W, strain RPL9B, hits give low values 0.954 | S. cerevisiae deletion strains, locus YNL071W, strain lat1, hits give low values 1.01 | S. cerevisiae deletion strains, locus YNL128W, strain TEP1, hits give low values 0.985 | S. cerevisiae deletion strains, locus YNL183C, strain NPR1, hits give low values 0.999 | S. cerevisiae deletion strains, locus YNL209W, strain ssb2, hits give low values 1.01 | S. cerevisiae deletion strains, locus YNL233W, strain BNI4, hits give low values 0.963 | S. cerevisiae deletion strains, locus YNL248C, strain rpa49, hits give low values 1 | S. cerevisiae deletion strains, locus YNL250W, strain rad50, hits give low values 0.964 | S. cerevisiae deletion strains, locus YNL271C, strain bni1, hits give low values 0.971 | S. cerevisiae deletion strains, locus YNL298W, strain CLA4, hits give low values 0.978 | S. cerevisiae deletion strains, locus YNL307C, strain MCK1, hits give low values 0.985 | S. cerevisiae deletion strains, locus YNL322C, strain KRE1 (second series), hits give low values 1.03 | S. cerevisiae deletion strains, locus YNR049C, strain mso1, hits give low values 1 | S. cerevisiae deletion strains, locus YNR052C, strain pop2, hits give low values 0.993 | S. cerevisiae deletion strains, locus YOL006C, strain TOP1, hits give low values 0.995 | S. cerevisiae deletion strains, locus YOL012C, strain htz1 1.05 | S. cerevisiae deletion strains, locus YOL147C, strain pex11, hits give low values 0.988 | S. cerevisiae deletion strains, locus YOR001W, strain rrp6, hits give low values 0.965 | S. cerevisiae deletion strains, locus YOR061W, strain CKA2, hits give low values 0.96 | S. cerevisiae deletion strains, locus YOR069W, strain VPS5, hits give low values 0.998 | S. cerevisiae deletion strains, locus YOR070C, strain gyp1, hits give low values 1.01 | S. cerevisiae deletion strains, locus YOR080W, strain dia2, hits give low values 0.998 | S. cerevisiae deletion strains, locus YOR083W, strain WHI5, hits give low values 1.05 | S. cerevisiae deletion strains, locus YOR106W, strain vam3, hits give low values 1.06 | S. cerevisiae deletion strains, locus YOR136W, strain idh2, hits give low values 0.984 | S. cerevisiae deletion strains, locus YOR144C, strain elg1, hits give low values 0.985 | S. cerevisiae deletion strains, locus YOR184W, strain ser1, hits give low values 1.01 | S. cerevisiae deletion strains, locus YOR231W, strain MKK1, hits give low values 1.07 | S. cerevisiae deletion strains, locus YOR265W, strain rbl2, hits give low values 1.03 | S. cerevisiae deletion strains, locus YOR270C, strain vph1, hits give low values 1.03 | S. cerevisiae deletion strains, locus YOR290C, strain snf2, hits give low values 1.01 | S. cerevisiae deletion strains, locus YOR316C, strain cot1, hits give low values 0.981 | S. cerevisiae deletion strains, locus YPL051W, strain arl3, hits give low values 0.998 | S. cerevisiae deletion strains, locus YPL078C, strain atp4, hits give low values 1.01 | S. cerevisiae deletion strains, locus YPL106C, strain sse1, hits give low values 1.02 | S. cerevisiae deletion strains, locus YPL240C, strain hsp82, hits give low values 0.982 | S. cerevisiae deletion strains, locus YPL256C, strain CLN2, hits give low values 1.15 | S. cerevisiae deletion strains, locus YPR119W, strain clb2, hits give low values 0.986 | S. cerevisiae deletion strains, locus YPR141C, strain kar3, hits give low values 0.974 | S. cerevisiae deletion strains, locus YPR163C, strain tif3, hits give low values 0.986 | S. cerevisiae deletion strains, locus YPR167C, strain met16, hits give low values 0.989 | S. cerevisiae deletion strains, strain wtn01, hits give low values 0.995 | S. cerevisiae strains, strain wild type, hits give low values 0.986
